High-throughput results from PubChem.
Sampled rows, rich in hits. Any-hit rate of the full collection: about 3.2%.
FLuc inh: firefly luciferase inhibition; P08659; purified firefly luciferase, luminescence, 8 min; Potency, µM (top dose mostly 57.1 µM), hits mostly inhibitors; 2.2% of 72,000 active; AID 411; active means well fitted inhibition curve with a large enough effect; inconclusive means small, poorly fitted or top-dose-only effect; further: nearly all actives have a fitted effect of over 40% in size
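Luminescence read-out after 8 min at room temperature; enzyme reaction used luciferin plus 10 uM ATP (linear range) in imidazole buffer pH 7.2 with KCl, MgCl2, Tween 20 and BSA. Each sample was run as a titration.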
PK Bst: modulators of Bacillus stearothermophilus pyruvate kinase. purified pyruvate kinase, luminescence ATP production; ribose 5-phosphate activator present at AC10. Potency, µM. 1.2% of 51,000 active; in the data active means potency below about 11 µM; inconclusive means mostly about 12 µM to 25 µM;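 the screen sought inhibitors and activators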
GBA mod: modulators of human glucocerebrosidase; P04062; Potency, µM; AID 360; 1.1% of 48,000 active; purified enzyme, resorufin glucoside fluorescence (screen aimed at inhibitors), 20 min; in the data active means potency below about 15 µM; inconclusive means mostly about 16 µM to 33 µM;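 further: the screen sought inhibitors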
Target sequence (P04062 whole entry, looked up): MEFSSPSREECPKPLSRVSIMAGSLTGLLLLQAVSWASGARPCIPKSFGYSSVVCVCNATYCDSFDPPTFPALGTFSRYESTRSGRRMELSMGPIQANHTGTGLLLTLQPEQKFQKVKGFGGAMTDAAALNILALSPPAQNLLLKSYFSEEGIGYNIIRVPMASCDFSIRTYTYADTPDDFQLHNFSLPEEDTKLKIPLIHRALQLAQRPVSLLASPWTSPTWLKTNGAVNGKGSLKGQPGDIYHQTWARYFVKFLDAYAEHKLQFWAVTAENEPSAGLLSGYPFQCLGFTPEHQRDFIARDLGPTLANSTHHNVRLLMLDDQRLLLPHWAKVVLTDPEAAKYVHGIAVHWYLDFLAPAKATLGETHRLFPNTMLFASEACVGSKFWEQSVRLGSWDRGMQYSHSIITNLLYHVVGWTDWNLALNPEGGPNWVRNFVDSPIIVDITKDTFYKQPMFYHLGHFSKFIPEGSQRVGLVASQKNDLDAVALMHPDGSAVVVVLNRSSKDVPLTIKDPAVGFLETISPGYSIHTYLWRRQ
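Compounds titrated against 0.2 nM normal enzyme, 30 uM resorufin beta-D-glucopyranoside substrate, citrate/phosphate buffer with taurocholate and tween-20, pH 5.9. Reaction ran 20 min at room temperature; fluorescence (Ex 548/Em 600) gave AC50.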
Each line names hits and unclear results; the compound was inactive in the other large screens.

Nc1c(S(=O)(=O)O)cc(Nc2cccc(S(N)(=O)=O)c2)c2c1C(=O)c1ccccc1C2=O	none (no result: PK Bst, GBA mod)
CCc1nnc(NC(=O)CSc2nnc(Cc3ccccc3)n2-c2ccccc2)s1	GBA mod inconclusive
C[N+](C)(C)[C@@H](C1=CCCC1=O)c1ccccc1	none (no result: PK Bst, GBA mod)
c1ccc(CSc2nnc(-c3ccco3)n2Cc2ccco2)cc1	none
O=C(c1cccc(F)c1)N1CCC2(CC1)CN(c1ccc(-c3ccccc3)cc1)C2	none (no result: PK Bst, GBA mod)
C=CCn1c(NCc2ccc3c(c2)OCO3)nc2ccccc21	none (no result: PK Bst)
COc1ccc(Cc2nn3c(Cn4nnc5ccccc54)nnc3s2)cc1	FLuc inh 15.8µM (no result: PK Bst)
Cc1c(C(=O)Nc2ccncc2)oc2ccccc12	none (no result: GBA mod)
O=C(c1ccncc1)N1CCC2(CC1)CN(c1cccc(-c3ccccc3)c1)C2	none (no result: PK Bst, GBA mod)
CN(C)c1ccc(-c2cncnc2NCc2ccccc2)cc1	none (no result: PK Bst, GBA mod)
CCCCCCn1cc(C(=O)O)c(=O)c2ccccc21	none (no result: GBA mod)
COc1cccc(Cn2c(=O)c(CCc3ccccc3)nc3cnc(N4CCOCC4)nc32)c1	none (no result: PK Bst, GBA mod)
CC(=O)N1CCC2(CCN(Cc3ccccc3)CC2)CC1	none (no result: PK Bst, GBA mod)
Clc1ccc(-c2nnc(-c3cccc4ccccc34)o2)cc1Cl	none (no result: PK Bst, GBA mod)
CN(CCc1ccc(Cl)c(Cl)c1)C[C@@H](O)COc1ccc(NS(C)(=O)=O)cc1	none (no result: PK Bst, GBA mod)
COc1ccc(C)cc1NC(=O)CSc1nnc(-c2ccc(C)cc2)o1	none (no result: PK Bst, GBA mod)
CCOC(=O)C1CCN(c2nc3ccccc3nc2C(C#N)C(=O)OC(C)COC)CC1 (stereo not given)	PK Bst 5.59 (no result: GBA mod)
Cc1c(C(=O)Nc2ccc(N3CCOCC3)cc2)oc2ccccc12	FLuc inh 2.5µM, PK Bst inconclusive
COc1ccc(C(=O)NCC(=O)NC2=NCCS2)cc1	none (no result: PK Bst, GBA mod)
Cc1cn2nc(N)c3ccccc3c2n1	PK Bst 8.84
CCc1nnc(NC(=O)CSc2nnc(-c3ccccc3O)n2-c2ccc(C)cc2)s1	GBA mod 14
O=c1c(-c2ccccc2)nc2cncnc2n1Cc1ccccc1	none (no result: PK Bst, GBA mod)
c1ccc(-c2cccc(N3CC[C@@]4(CCCNC4)C3)c2)cc1	none (no result: PK Bst, GBA mod)
CC(=O)[C@]1(O)CC[C@@H]2[C@H]3C[C@@H](C)C4=CC(=O)CC[C@@]4(C)[C@H]3[C@@H](O)C[C@]21C	none (no result: PK Bst, GBA mod)
COc1ccc(-c2cc(-c3cc(F)ccc3O)[nH]n2)cc1OC	FLuc inh 12.6µM, PK Bst 9.56
Cc1nc2cnc(N3CCNCC3)nc2n(CCC#N)c1=O	none (no result: PK Bst, GBA mod)
CN(C)c1ncc2ncc(=O)n(Cc3ccc(F)cc3)c2n1	none (no result: PK Bst, GBA mod)
COc1ccc(-c2cc(-c3ccccc3O)[nH]n2)cc1OC	FLuc inh 3.98µM (no result: PK Bst, GBA mod)
Cn1cccc1C(=O)N1CCC2(CCCN(c3ccccn3)C2)CC1	none (no result: PK Bst, GBA mod)
CCn1cc(SCC(=O)NCc2ccc3c(c2)OCO3)c2ccccc21	FLuc inh 2µM (no result: PK Bst, GBA mod)
C/C=C\C1=C(CO)[C@H](O)[C@H]2OC2[C@@H]1O (stereo not given in full)	none (no result: PK Bst, GBA mod)
COC(=O)Cn1ncc2c(C)n(Cc3ccccc3)c(C)c2c1=O	FLuc inh 20µM (no result: PK Bst, GBA mod)
Cc1nc2cc(Cl)ccc2n1CCO	none
CC(=O)Nc1ccc(-c2nc(C)c(C(C)=O)n2O)cc1	PK Bst 6.59 (no result: GBA mod)
COc1cc(OC)cc(C(=O)Nc2ccc(-n3cnnn3)c(C)c2)c1	none (no result: GBA mod)
Cc1nn(Cc2ccc(C(=O)Nc3nccs3)cc2)c(C)c1Cl	PK Bst 3.1, GBA mod 14
c1ccc2[nH]c(-c3cscn3)nc2c1	none
Cc1ccc(-c2cc(-c3cccc(F)c3)n[nH]2)c(O)c1	FLuc inh 12.6µM, PK Bst 10.7
C=CCN1CCc2c(cc(O)c(O)c2Br)[C@H](c2ccccc2)C1	none (no result: PK Bst, GBA mod)
Cc1c(CCC(=O)O)c(=O)oc2cc3occ(-c4ccc(F)cc4)c3cc12	PK Bst 8.3
COc1ccc(C(=O)c2c[nH]c3ccccc23)cc1	FLuc inh 10µM (no result: PK Bst, GBA mod)
Cc1ncoc1C(=O)Nc1nccs1	none
O=C(NCc1ccc(F)cc1)c1cc2ccccn2n1	none (no result: PK Bst, GBA mod)
CCN(CC)S(=O)(=O)c1ccc(S(=O)(=O)Nc2cc3c(cc2C(C)=O)OCO3)cc1	GBA mod 15
Cc1ccc2nc(C3CCN(CC(=O)Nc4ccc5c(c4)OCCO5)CC3)[nH]c2c1	none (no result: GBA mod)
O=c1c(-c2ccccc2)c(O)nc2ccccn12	none
CC(C)(C)n1ncc2c(=O)n(CC(=O)NCc3ccccc3Cl)cnc21	FLuc inh 25µM (no result: PK Bst)
COc1ccc(C(=O)N2CCC3(CCCN(Cc4ccc(C#N)cc4)C3)CC2)cc1	none (no result: PK Bst, GBA mod)
Cc1ccc(-c2cnc(-c3ccncc3)o2)cc1	FLuc inh 12.6µM (no result: PK Bst, GBA mod)
O=C(Oc1ccccc1OC(=O)N1CCOCC1)N1CCOCC1	none
Cc1c(-c2nc(N)nc(Nc3ccccc3)n2)oc2ccccc12	FLuc inh 25.1µM, PK Bst inconclusive
Cc1ccccc1-c1nnc(-c2ccccc2)o1	FLuc inh 12.6µM (no result: PK Bst, GBA mod)
COC(=O)N1CCC[C@@]2(CCN(C(=O)Nc3cccc(C#N)c3)C2)C1	none (no result: PK Bst, GBA mod)
CNC[C@H](O)c1ccc(OC(=O)C(C)(C)C)c(OC(=O)C(C)(C)C)c1	none (no result: PK Bst, GBA mod)
CC(C)Oc1ccc2c(=O)c(-c3ccccc3)coc2c1	FLuc inh 5µM (no result: GBA mod)
Brc1ccc(-c2nnc(-c3ccccc3Br)o2)cc1	FLuc inh 3.98µM (no result: PK Bst, GBA mod)
CC(=O)NCCNc1ncncc1-c1ccccc1C	none (no result: PK Bst, GBA mod)
c1csc(-c2ncc3ccccn23)c1	none (no result: PK Bst)
CCc1nnc(NC(=O)CSc2nnc(CNc3cccc(C)c3)n2-c2ccccc2)s1	GBA mod 11
Cc1noc(C)c1COC(=O)c1cc(=O)[nH]c2ccccc12	none
Cc1ccc(NC(=O)N2CCC(C(=O)NCc3ccccc3)CC2)cc1	none
Oc1ccc(-c2nc3ccccn3c2NCc2ccc3c(c2)OCO3)cc1	GBA mod 0.886 (no result: PK Bst)
[Cu].[O-]/N=C1/C(=[OH+])Nc2ccccc21.[O-]Nc1c(O)[nH]c2ccccc12	none (no result: PK Bst, GBA mod)
COc1ccc(C(=O)N2CCC[C@@]3(CCN(CC(C)C)C3)C2)cc1	none (no result: PK Bst, GBA mod)
COc1ccccc1CNc1ncncc1-c1ccccc1OC	none (no result: PK Bst, GBA mod)
CC(=O)c1cccc(NC(=O)c2cc3ccccn3n2)c1	FLuc inh 3.2µM (no result: PK Bst, GBA mod)
Clc1ccc(Cn2ncc3c(N4CCCCC4)ncnc32)c(Cl)c1	GBA mod 11
O=C(O)[C@@H]1[C@@H](C(=O)NCc2ccncc2)[C@@H]2C=C[C@@H]1O2	none (no result: PK Bst, GBA mod)
Cn1c(CCN2CCOCC2)nc2cc(NC(=O)COc3ccc(Cl)cc3)ccc21	none
Oc1ccccc1-c1cc(-c2ccc3c(c2)OCCO3)n[nH]1	FLuc inh 3.16µM, PK Bst 1.86
CC(=O)Nc1ccc(O)cc1	none (no result: PK Bst, GBA mod)
Nc1nc(SCc2ccc([N+](=O)[O-])cc2)c2ncn([C@@H]3O[C@@H](CO)[C@@H](O)[C@H]3O)c2n1	none (no result: PK Bst, GBA mod)
Cc1ccc(-n2c(-c3ccncc3)nnc2-c2ccco2)cc1	none
Cc1ccc(C2CCN(C(=O)Nc3ccccc3)C2)cc1 (stereo not given)	FLuc inh 25.1µM (no result: PK Bst)
